Our source for the Percent Effect values is ChEMBL document CHEMBL3988442, “University of Dundee, Small-Polar-MMV Screening Library” (2021).

Assay [1] concerns the target T1, Aspartate--tRNA(Asp/Asn) ligase (Mycobacterium tuberculosis (strain ATCC 25618 / H37Rv)) (UniProt P9WFW3). Further: in the data most compounds retested in dose-response had high values.
T1 sequence (whole entry): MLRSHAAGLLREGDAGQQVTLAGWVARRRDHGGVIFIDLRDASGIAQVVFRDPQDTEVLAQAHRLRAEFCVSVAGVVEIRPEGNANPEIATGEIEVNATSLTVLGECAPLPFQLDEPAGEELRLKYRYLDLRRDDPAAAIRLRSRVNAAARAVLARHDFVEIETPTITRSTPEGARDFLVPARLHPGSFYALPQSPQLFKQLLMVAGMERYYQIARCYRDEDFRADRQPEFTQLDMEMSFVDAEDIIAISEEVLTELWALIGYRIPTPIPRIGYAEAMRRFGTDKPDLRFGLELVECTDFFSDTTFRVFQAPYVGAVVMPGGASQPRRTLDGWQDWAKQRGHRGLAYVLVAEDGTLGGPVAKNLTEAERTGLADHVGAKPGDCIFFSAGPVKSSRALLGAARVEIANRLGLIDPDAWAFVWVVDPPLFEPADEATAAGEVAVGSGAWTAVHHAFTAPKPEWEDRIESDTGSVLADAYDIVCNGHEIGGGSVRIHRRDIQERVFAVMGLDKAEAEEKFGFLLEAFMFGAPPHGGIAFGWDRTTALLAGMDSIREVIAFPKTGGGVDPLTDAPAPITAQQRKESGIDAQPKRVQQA
In words: Assay for Asp RNA synthetase-1 from Mycobacterium tuberculosis. The format is functional. More on the design: scale not given: direction of the effect not stated beside the values. To be noted: 30 µM.

Assay [2] deals with Shiga toxin 2 (Escherichia coli O157:H7) (UniProt P09385+P09386). Briefly: E. coli 0.157:H7 Shiga Toxin SOP - stx2 screening assay. To be noted: 30 µM. Also noted: scale not given: direction of the effect not stated beside the values. The assay is classed as functional.

`Cc1cc(CC(=O)N2CCCC2c2nc(C(C)C)no2)on1` (stereo not given): the Percent Effect is -3.79% in assay [1] and 8.6% in assay [2].

Regarding `COc1cc(C)nc(N2CCN(C(=O)CCc3nccs3)CC2)n1`, the Percent Effect in assay [1] is 2.87%; in assay [2] it was -3.5%.

Consider `NC(=O)C1CN(C(=O)Nc2ccccc2SC(F)(F)F)CCO1` (stereo not given), for which the Percent Effect in assay [1] is -5.1%; in assay [2], -11.7%.

For `Cn1cc(C(=O)N2C[C@@H]3COC[C@]3(COCc3cccnc3)C2)cn1`, the values for the Percent Effect in assay [1] and in assay [2] were -0.306% and -6.37%, respectively.

Consider `CC(C)NS(=O)(=O)c1cc(C(=O)O)cc(-c2ccccc2CN(C)C)c1`, for which the Percent Effect is 1.25% in assay [1] and -13.2% in assay [2].

As for `CN(Cc1ccc(F)cc1)CC1(O)CCN(C(=O)c2ccccc2)C1` (stereo not given), the Percent Effect in assay [1] was 3.23%; in assay [2], -6.1%.

Regarding `CN(C)c1ccc(C(=O)NCC2(O)CCOCC2)cc1`, the values for the Percent Effect in assay [1] and in assay [2] were -2.13% and -12.5%, respectively.

Turning to `CC(C)c1nn(C)c(N2CCOCC2)c1CNC(C)c1cccs1` (stereo not given), the values for the Percent Effect in assay [1] and in assay [2] were -0.59% and 33.2%, respectively.

As to `O=C(Cc1cccc(F)c1)NCCNCc1ccc2c(c1)CCO2`, the Percent Effect in assay [1] was -0.182%; in assay [2] it was -76.4%.

For `COc1cc(C)sc1C(=O)N1CCC(Nc2cccnc2)CC1`, the results for the Percent Effect in assay [1] and in assay [2] were -3.37% and -50.2%, respectively.

`CC(C)C(C(=O)N1CCN(c2ccncc2)CC1)n1cncn1` (stereo not given): the figures for the Percent Effect in assay [1] and in assay [2] were 7.82% and -47.8%, respectively.

As to `CCCN(C(=O)COC)c1nc2c(s1)CCc1c-2cnn1C`, the Percent Effect in assay [1] is -1.78%; in assay [2], -37.9%.

With `CC(=O)Nc1nc(CN2CCCC2Cn2cncn2)cs1` (stereo not given), the Percent Effect is -6.16% in assay [1] and -44% in assay [2].

Turning to `CC(C)(C)c1nnc(CN2CCN(S(C)(=O)=O)CC2)o1`, the Percent Effect in assay [1] was 1.17%; in assay [2], -26.2%.

Take `O=C(N1CCCC1)N1CCC2(CCCN(CCOc3ccccc3)C2)C1` (stereo not given): the Percent Effect in assay [1] was -0.364%; in assay [2] it was -4.82%.

Turning to `CCn1cc(NC(=O)NCC(c2cccc(F)c2)N(C)C)cn1` (stereo not given), the Percent Effect in assay [1] was -4.28%; in assay [2] it was 21.4%.

Regarding `CC(C)Nc1nc2c(cc1C(=O)NCC1CC1)CCNCC2`, the figures for the Percent Effect in assay [1] and in assay [2] were 0.611% and 2.86%, respectively.

For `CCO[C@H]1CO[C@@]2(CCCN(Cc3nc(C)cs3)C2)C1`, the Percent Effect in assay [1] was -4.51%; in assay [2], -13.5%.

`O=C(CCC1CCN(Cc2ncc[nH]2)CC1)Nc1ccccc1Cl`: the Percent Effect was 0.166% in assay [1] and -7.7% in assay [2].

As for `CC(NC(=O)CCCOc1ccccc1)c1nnc2n1CCCCC2` (stereo not given), the Percent Effect in assay [1] was 4.5%; in assay [2] it was 19.8%.

Turning to `CCc1nc(C2CCCN(C(=O)c3ccc4[nH]nnc4c3)C2)no1` (stereo not given), the Percent Effect in assay [1] is 2.74%; in assay [2] it was 14.5%.

As for `O=C(c1cccnc1-n1cncn1)N1CCN(CC2CC2)CC1`, the Percent Effect in assay [1] was 0.524%; in assay [2], -1.68%.

`CN(CC(=O)NCc1ccccn1)CC1CCCN1c1cccnn1` (stereo not given): the results for the Percent Effect in assay [1] and in assay [2] were -4.1% and -17.5%, respectively.

Turning to `COc1cc(C(=O)N2CCCC(CNS(C)(=O)=O)C2)cc(OC)c1C` (stereo not given), the values for the Percent Effect in assay [1] and in assay [2] were -4.03% and 25.9%, respectively.

As to `O=C(NC1CCS(=O)(=O)C1)N1CCN(c2cnccn2)CC1` (stereo not given), the Percent Effect was -1.72% in assay [1] and -8.56% in assay [2].

`c1ccc(CN2CC[C@@H]3O[C@@H](COCC4CCOCC4)CC[C@@H]32)nc1`: the Percent Effect was 7.81% in assay [1] and -21.9% in assay [2].

As to `COC(=O)Cn1cccc(S(=O)(=O)N2CCC(C)CC2)c1=O`, the Percent Effect in assay [1] is -4.76%; in assay [2], -36.3%.

With `Cc1ncc2c(n1)CCCC2NC(=O)c1ccncc1` (stereo not given), the Percent Effect in assay [1] is 2.71%; in assay [2], -63.8%.

In the case of `Cc1ccc(NC2CCN(C(=O)Cc3ccc(C#N)cc3)CC2)nn1`, the results for the Percent Effect in assay [1] and in assay [2] were 4.2% and -11.6%, respectively.

As to `O=C(NCCc1ccn(-c2ccccc2)n1)N1CCC1`, the Percent Effect is 1.53% in assay [1] and -11.7% in assay [2].

`O=C(Cn1cc(C(=O)O)ccc1=O)NCc1ccc(F)c(Cl)c1`: the figures for the Percent Effect in assay [1] and in assay [2] were 3.08% and -51.8%, respectively.

As to `CC(Oc1ccccc1C(F)(F)F)C(=O)NCC(N)=O` (stereo not given), the Percent Effect was -3.56% in assay [1] and 11.5% in assay [2].

Turning to `CC(C)NC(=O)N1CCC2(CC(=O)N(c3cccc(C#N)c3)C2)C1` (stereo not given), the Percent Effect in assay [1] was determined as 5.75%; in assay [2], 8.35%.

With `Cc1nn(C)cc1CN(C)Cc1cc2c(cc1OC(F)F)OCO2`, the Percent Effect in assay [1] was 3.57%; in assay [2] it was -11.3%.

For the compound `CN(Cc1ccccc1)C(=O)c1nc(S(C)(=O)=O)n2ccccc12`, the figures for the Percent Effect in assay [1] and in assay [2] were -4.08% and 20.9%, respectively.

On to `Cc1nc(C2CCCN2CC(=O)NCCc2ccsc2)no1` (stereo not given), for which the Percent Effect in assay [1] is 1.22%; in assay [2], -9.77%.

In the case of `Cc1ccc(CC(=O)N2CCc3nnc(N(C)C)cc3C2)cn1`, the results for the Percent Effect in assay [1] and in assay [2] were 0.322% and -40.7%, respectively.

Consider `CCCN(C(=O)c1ccccn1)c1nc2c(s1)CCc1c-2cnn1C`, for which the Percent Effect in assay [1] was 55.9%; in assay [2], -72.4%.

`Cn1cc(CN2C[C@@H]3CN(Cc4ccoc4)CCO[C@@H]3C2)cn1`: the values for the Percent Effect in assay [1] and in assay [2] were 3.69% and -1.85%, respectively.

Turning to `CCN(Cc1nc2c(cnn2C)c(=O)[nH]1)c1ccc(OC)c(OC)c1`, the Percent Effect in assay [1] was 2.9%; in assay [2], -61.1%.

On to `COc1ccc2c(ccn2CCC(=O)O)c1`, for which the Percent Effect in assay [1] is -2.82%; in assay [2], -49%.

With `CCc1ccc(C(=O)NC2CCN(c3cnn(C)c3)C2=O)o1` (stereo not given), the Percent Effect in assay [1] is 3.57%; in assay [2] it was -7.19%.

On to `CC(Cn1cccn1)NC(=O)N1CCN(Cc2cccnc2)CC1` (stereo not given), for which the values for the Percent Effect in assay [1] and in assay [2] were 0.625% and -18.1%, respectively.

`Cn1nccc1-c1ccc2nc(C3CCN(CCO)CC3)nn2c1`: the values for the Percent Effect in assay [1] and in assay [2] were -1.83% and -15.6%, respectively.

Take `Cn1cc(C2CCCN2C(=O)Cc2n[nH]c3ccccc23)cn1` (stereo not given): the Percent Effect was -9.51% in assay [1] and -33.7% in assay [2].

Consider `CCN(C)c1ncnc2c1CCN(C(=O)N1CCCC1)CC2`, for which the Percent Effect was 9% in assay [1] and -30.9% in assay [2].

For the compound `CC[C@@H](CO)NC(=O)c1coc(COc2ccc(OC)cc2)n1`, the Percent Effect is 6.33% in assay [1] and -5.46% in assay [2].

`Nc1nc(CN2CCCC(Cn3cncn3)C2)nc2ccccc12` (stereo not given): the Percent Effect in assay [1] is 0.466%; in assay [2], -13.2%.

As for `COCc1cccc(NC(C)C(=O)N(C)Cc2ccccc2)c1` (stereo not given), the Percent Effect in assay [1] was -0.212%; in assay [2], -8.1%.

With `CC(NC(N)=O)C(=O)N1CCCN(Cc2nccn2C(C)C)CC1` (stereo not given), the values for the Percent Effect in assay [1] and in assay [2] were 0.509% and 8.58%, respectively.
